Experimental data: PubChem BioAssay (NCATS)
Inconclusive results are not listed. A number with no mark means an inactive call. Active and inactive are the calls of the source. Calls come from the whole dose curve; as a rule, active = well fitted cell-killing curve with a large enough effect; inconclusive = small, poorly fitted or top-dose-only effect, or effect the other way; inactive = no such curve, though single readings can be large or run the other way.

Assay: qHTS of pediatric cancer cell lines to identify multiple opportunities for drug repurposing: Confirmatory screen for OHS-50 cells (AID 1347128);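 note: compound exposure lasted 48 h at 37 degrees C; nearly all actives have a fitted effect of over 55% in size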
Conditions: OHS-50 osteosarcoma cells viability; series mostly up to 45.9 µM; activity change, negative = cytotoxic: at the top concentration
Text: Drug repurposing or repositioning has been offered as a strategy for drug development in oncology programs. This approach has special potential for childhood cancers and other rare or orphan diseases, where the expected return on new drug development has been a disincentive to pharmaceuticals.
In this project we exploit the poly-pharmacology of drugs to discover new indications via phenotypic screening of a panel of 19 well-characterized cell lines derived from solid tumors seen in children and adolescents. The goal is to identify approved drugs with previously unrecognized anticancer properties that has the potential to reveal new mechanisms and biological processes involved in carcinogenesis or drug resistance. We employed a titration-based paradigm (quantitative high-throughput screening or qHTS), where all compounds were tested at multiple concentrations for their effect on cell viability. Concentration-response curves (CRCs) were derived directly from the primary screen, and both potency and efficacy values were used to identify compounds with robust bioactivity profiles. We screened the NIH Chemical Genomics Center (NCGC) Pharmaceutical Collection (NPC) and Mechanism Interrogation Plate (MIPE) small molecule collections of approved and investigational compounds against these cell lines; and measured metabolically active cells after 48 hours of compound treatment as a proxy for cell viability.
Assay Submitter: Nathalia J. Martinez, National Center for Advancing Translational Sciences, National Institutes of Health, Rockville, MD, USA; email: natalia.martinez@nih.gov
[1] Shen, M et al. Quantitative high-throughput phenotypic screening of pediatric cancer cell lines identifies multiple opportunities for drug repurposing. Oncotarget 2017 Dec 19;9(4):4758-4772. PMID 29435139.
The cells were obtained from University of North Carolina (UNC), Pediatric Preclinical Testing Program (PPT), and Coriell Institute (CI).
qHTS cell viability assay:
Cells were assayed in growth media at a density of 500-1,000 cells/well. Five microliters of cells were dispensed into 1,536-well, white, solid-bottom, TC-treated plates (Greiner Bio One) using a multidrop dispenser and incubated at 37 degrees C, 5% CO2, under a humidified atmosphere for 5 hours. Twenty-three nanoliters of compounds and controls (neutral control DMSO or positive control bortezomib at final concentration of 2.3 µM) were subsequently transferred by Kalypsys pintool. For primary screens, the MIPE collection was tested at 11-point dilutions (final concentrations range from 0.78 nM to 46 µM) and the NPC collection at 8-point dilutions (final concentrations range from 0.59 nM to 46 µM). Compounds tested in follow-up screens were assayed at 11-point dilutions. Cells were incubated for 48 hours, followed by addition of 3 µL of CellTiter-Glo (Promega). After a 15 min incubation at room temperature, samples were analyzed for luminescence intensity using a ViewLux High-throughput CCD imager equipped with clear filters.
% is set by controls: 0 for no effect and ±100 for the full control effect; potency is the fitted concentration of half-maximal effect.

Row | SMILES | activity change, negative = cytotoxic | Potency
1 | COc1cccc(-c2cc(=O)c3ccccc3o2)c1N | -8.87% | –
2 | NC1=N[C@@]2(c3cc(NC(=O)c4ccc(F)cn4)ccc3F)COC[C@@H]2CS1 | 0.333% | –
3 | O=C(NCc1ccncc1)C12C[C@H]3C[C@@H](C1)CC(c1ccc(Cl)cc1)(C3)C2 | – | 13100 nM (active)
4 | COc1cc2nc(-c3ccc(N4CCN(C)CC4)cc3)nc(NCCN3CCOCC3)c2cc1OC | – | 117 nM (active)
5 | COc1cc(N2CCC(N3CCN(C)CC3)CC2)ccc1Nc1ncc(Cl)c(Nc2ccccc2S(=O)(=O)C(C)C)n1 | – | 2330 nM (active)
6 | CO[C@H]1C(=O)[C@]2(C)[C@@H](OC)C[C@H]3OC[C@@]3(OC(C)=O)[C@H]2[C@H](OC(=O)c2ccccc2)[C@]2(O)C[C@H](OC(=O)[C@H](O)[C@@H](NC(=O)OC(C)(C)C)c3ccccc3)C(C)=C1C2(C)C | – | 16.5 nM (active)
7 | CC1(C)S[C@H]2[C@H](NC(=O)[C@@H](N)c3ccc(O)cc3)C(=O)N2[C@@H]1C(=O)O | 3.15% | –
8 | CN[C@@H](C)C(=O)N[C@H]1CN(C(=O)CC(C)C)CC[C@H]2CC[C@@H](C(=O)NC(c3ccccc3)c3ccccc3)N2C1=O | -3.45% | –
9 | C=C1C(=O)[C@@]23C(CC[C@@H]1[C@H]2O)[C@@]12CO[C@]3(O)[C@@H](O)[C@@H]1C(C)(C)CC[C@@H]2O (some centres undefined) | – | 20800 nM (active)
10 | O=C1NC(=O)C(=Cc2ccc3c(c2)OC(F)(F)O3)S1 | -18.9% | –
11 | CO[C@H]1C=CC=C(C)C(=O)NC2=CC(=O)C(NCCN(C)C)=C(C[C@@H](C)C[C@H](OC)[C@@H](O)[C@@H](C)C=C(C)[C@@H]1OC(N)=O)C2=O | 11.1% | –
12 | CN(C)C1CCN(C(=O)c2ccc(NC(=O)Nc3nc(N4CCOCC4)nc(N4CCOCC4)n3)cc2)CC1 | – | 465 nM (active)
13 | OC[C@H]1O[C@@H](n2cnc3c2NC=NC[C@@H]3O)C[C@H]1O | -2.93% | –
14 | NS(=O)(=O)c1cccc2c1C(=O)c1cccc(O)c1C2=O | – | 2930 nM (active)
15 | N[C@@]1(C(=O)O)CS(=O)(=O)[C@H]2[C@H](C(=O)O)[C@H]21 | – | 928 nM (active)
16 | COc1ncc(-c2ccc3nccc(-c4ccnnc4)c3c2)cc1NS(=O)(=O)c1ccc(F)cc1F | – | 233 nM (active)
17 | CC(C)(C(=O)NCC(F)(F)C(F)(F)F)C(=O)N[C@@H]1C(=O)Nc2ccccc2-c2ccccc21 | -15.3% | –

Row | SMILES | activity change, negative = cytotoxic | Potency
18 | CC(=NNC(=S)N1CCC1)c1ccccn1 | 4.36% | –
19 | O=C(O)c1ccc(-c2c[nH]c3ncc(-c4ccccc4)cc23)cc1C1CCCC1 | -11.2% | –
20 | O=c1[nH]cnc2c1ncn2[C@H]1CC[C@@H](CO)O1 | -6.31% | –
21 | Nc1ncnc2c1ncn2[C@@H]1O[C@@H](CO)[C@H](O)[C@H]1O | -4.42% [at 29.6 µM] | –
22 | CC(C)n1nc(-c2ccc3oc(N)nc3c2)c2c(N)ncnc21 | – | 3690 nM (active)
23 | CC(=O)O[C@]1(C(C)=O)CC[C@@H]2[C@@H]3C[C@H](C)C4=CC(=O)CC[C@]4(C)[C@H]3CC[C@@]21C | -52.9% | –
24 | O=C(Nc1cccc(Br)c1)c1cccc(S(=O)(=O)N2CCCCCC2)c1 | -20.7% | –
25 | O=C1c2ccccc2-[n+]2ccc3c([nH]c4ccccc43)c21 | – | 1650 nM (active)
26 | O=C(O)c1ccc(-c2cc3cccnc3c(-c3ccc4nonc4c3)n2)cc1 | – | 6570 nM (active)
27 | COc1ccc(-c2coc3cc(O)cc(O)c3c2=O)cc1 | -16.4% | –
28 | COc1cc2ncnc(Nc3ccc(F)c(Cl)c3)c2cc1OCCCN1CCOCC1 | – | 38000 nM (active)
29 | CC(=O)Oc1cc2c(s1)CCN(C(C(=O)C1CC1)c1ccccc1F)C2 (centres undefined) | -0.105% | –
30 | CC1(C)O[C@H]2C[C@@H]3[C@H]4CCC5=CC(=O)C=C[C@]5(C)[C@@]4(F)[C@@H](O)C[C@]3(C)[C@]2(C(=O)CO)O1 | -7.07% | –
31 | CC[C@]1(O)C[C@@H]2CN(CCc3c([nH]c4ccccc34)[C@@](C(=O)OC)(c3cc4c(cc3OC)N(C=O)[C@@H]3C45CCN4CC=C[C@](CC)([C@H]45)[C@@H](OC(C)=O)[C@]3(O)C(=O)OC)C2)C1 (some centres undefined) | 14.7% | –
32 | CC(=O)Nc1ccc([C@H](C)C(=O)Nc2ncc(C(C)C)s2)cc1 | – | 7370 nM (active)
33 | CC1(C)CCC[C@@]2(C)[C@@H]1CC[C@@]1(C)OC(=O)C[C@H]21 | 2.91% | –
34 | CCc1ccc(OCc2ccccc2C(=O)Nc2ccc3nc(C)cc(N)c3c2)cc1 | – | 9270 nM (active)
